Measured values: PubChem BioAssay AID1509 (The Scripps Research Institute Molecular Screening Center, 2009)
The whole screen tested about 220,000 compounds, of which about 770 (0.35%) were called active. Rule as the data show it: active = activation above about 11%; inactive = the rest. Only a selection was taken, and actives are over-represented in it overall.

Target: Sphingosine 1-phosphate receptor 4 (Homo sapiens) (UniProt O95977)
Assay: S1P4 receptor agonists, primary screen, cell-based (AID 1509);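 also: 0% = DMSO vehicle and 100% = reference agonist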
Details: S1P4-expressing cell line, agonist reporter assay; at 4.98 µM; active compounds read high

Chain of Sphingosine 1-phosphate receptor 4 (Homo sapiens) (O95977 whole entry, looked up): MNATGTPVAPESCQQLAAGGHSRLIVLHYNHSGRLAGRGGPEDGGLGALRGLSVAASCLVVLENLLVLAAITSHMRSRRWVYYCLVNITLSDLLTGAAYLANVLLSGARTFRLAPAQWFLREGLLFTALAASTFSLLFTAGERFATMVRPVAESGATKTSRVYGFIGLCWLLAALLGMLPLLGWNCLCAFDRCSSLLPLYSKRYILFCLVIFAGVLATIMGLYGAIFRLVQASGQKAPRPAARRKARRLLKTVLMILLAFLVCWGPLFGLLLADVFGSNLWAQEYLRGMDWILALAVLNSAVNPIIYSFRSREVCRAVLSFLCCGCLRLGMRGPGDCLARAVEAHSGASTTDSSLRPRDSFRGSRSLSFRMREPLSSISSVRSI

| SMILES | activation |
| --- | --- |
| Cc1cc(C)c(C#N)c(SCC(=O)NN2CC(=O)N(c3ccccc3F)CC2=O)n1 | 55.1% (active) |
| Cc1ccccc1N1CCN(Cc2nc(Cc3ccccc3F)no2)CC1 | 0.64% (inactive) |
| CC(C)(C)C(=O)NCCCNc1ccc([N+](=O)[O-])cc1 | 0.65% (inactive) |
| CCCNC(=O)c1ccccc1NC(=O)CSCc1ccc(OC)cc1 | 1.75% (inactive) |
| CC1CCCN(CC(O)COc2ccc3c(c2)OCO3)C1 (stereo not given) | 0.61% (inactive) |
| N#C/C=C(/c1ccc(F)cc1)N1CCOCC1 | -1.05% (inactive) |
| Cc1ccc(CSc2nnc(-c3cnccn3)n2C)cc1 | -0.85% (inactive) |
| COC(=O)C1=C(C)N(C)C(=O)NC1c1ccc([N+](=O)[O-])o1 (stereo not given) | 0.41% (inactive) |
| CC(=O)OC(C(=O)NC1CCCCC1)c1ccccc1 (stereo not given) | 0.59% (inactive) |
| CCC(C)NC(=O)N[C@@H](CCSC)C(=O)O (stereo not given in full) | 1.44% (inactive) |
| O=C(NCc1ccccc1)C1CCCN(c2nc3ccsc3c(=O)s2)C1 (stereo not given) | 2.93% (inactive) |
| COc1ccc(NC(=O)C(=O)NCC(=O)Nc2cccc(C(F)(F)F)c2)cc1 | 0.93% (inactive) |
| Cc1ccc2c(c1)nnc1nnc(SCC(=O)O)n12 | 0.65% (inactive) |
| Cc1csc(NC(=O)CSc2ccc(-c3ccc(F)cc3)nn2)n1 | 0.5% (inactive) |
| N/C(=N\OC(=O)c1ccc2c(c1)OCO2)c1ccc(Br)cc1 | -1.54% (inactive) |
| COc1ccc(N2C(=O)C(Cc3ccccc3)NC2=S)cc1 (stereo not given) | 18.3% (active) |
| CC(=O)NC(=S)Nc1ccc(NC(=O)c2cccnc2)cc1 | -0.19% (inactive) |
| CC(=O)c1cccc(NC(=O)Nc2ccc(C)cc2)c1 | -3.97% (inactive) |
| CCc1ccc(/C=N/NC(=O)c2ccc(OC3CCCC3)cc2)s1 | 0.66% (inactive) |
| O=[N+]([O-])c1ccc2[nH]c3c(c2c1)CCCC3O (stereo not given) | 0.79% (inactive) |

| SMILES | activation |
| --- | --- |
| Cc1cc(C)nc(N(C#N)CC(=O)Nc2ccccc2)n1 | 14.7% (active) |
| Cc1ccc(NC(=O)CC2C(=O)N(Cc3ccccc3)C(=S)N2NC(=O)c2cccc(F)c2)c(C)c1 (stereo not given) | 2.02% (inactive) |
| Nc1cccc(S(=O)(=O)Nc2ccc(SC(F)F)cc2)c1 | 1.21% (inactive) |
| Cc1ccc(N2C(=O)C(Cc3ccccc3)NC2=S)cc1 (stereo not given) | -4.7% (inactive) |
| Cn1nnnc1SCC(=O)NNC(=O)c1ccc(Br)cc1 | 0.67% (inactive) |
| O=C(COc1cccc2ccccc12)Nc1cc(S(=O)(=O)N2CCOCC2)ccc1N1CCOCC1 | -0.32% (inactive) |
| Cc1c(C(=O)Nc2cccc(-c3nnc4n3CCCCC4)c2)oc2ccccc12 | 2.38% (inactive) |
| Cc1ccc(C(=O)NC(=S)Nc2ccccc2C)cc1 | 1.14% (inactive) |
| COc1cccc(CN(C)CC(=O)Nc2ccccc2C(=O)Nc2ccccc2)c1 | 0.57% (inactive) |
| O=C1C=C(c2ccc(Cl)cc2)C(=O)N1Nc1ccccc1 | -3.55% (inactive) |
| CC(=O)c1ccc(S(=O)(=O)N2CCN(C(=O)/C=C/c3ccc4ccccc4n3)CC2)cc1 | -0.28% (inactive) |
| COc1ccc(C2CC(c3cccs3)=NN2c2nc(C)c(C(C)=O)s2)cc1OC (stereo not given) | 2.99% (inactive) |
| CCOc1ccc(N2CC(C(=O)N/N=C/c3sccc3C)CC2=O)cc1 (stereo not given) | -0.25% (inactive) |
| O=C(CSc1ccc(-c2ccc(F)cc2)nn1)Nc1ccc2c(c1)OCCO2 | 57.3% (active) |
| CCn1c(N)c(Br)c(=O)[nH]c1=O | 0.16% (inactive) |
| CC(Oc1ccc(-c2ccccc2)c(F)c1)c1ccn(S(=O)(=O)c2cccc3ccccc23)n1 (stereo not given) | -2.56% (inactive) |
| NC(=O)c1ccccc1N=Cc1ccc2ccccc2c1 | 0.55% (inactive) |
| CCC(C)NC(=O)C1c2ccccc2Oc2ccccc21 (stereo not given) | 15.7% (active) |
| Cc1ccc2c(c1)c1ncn(Cc3ccc(F)cc3)c(=O)c1n2C | 0.67% (inactive) |
| COc1ccc(C2=NN(c3ccccc3)C(c3cccs3)C2)cc1 (stereo not given) | 1.42% (inactive) |

| SMILES | activation |
| --- | --- |
| Cc1nc(-c2nnc(SCC(=O)Nc3cc(C(F)(F)F)cc(C(F)(F)F)c3)n2C)cs1 | -0.18% (inactive) |
| Cc1cc(C(=O)COC(=O)C2CC2)c(C)n1-c1ccc(F)cc1 | 1.5% (inactive) |
| Cc1cc(C)cc(NC(=O)Cn2cnc3c(nnn3Cc3ccc(F)cc3)c2=O)c1 | -0.07% (inactive) |
| Brc1ccc(-c2n(-c3ccccn3)c3ccccc3[n+]2-c2ccccn2)cc1 | -0.47% (inactive) |
| Cc1ccc(N/C(N)=N/c2nc(C(F)(F)F)cc(C(F)(F)F)n2)cc1 | 2.06% (inactive) |
| CCn1c(Cc2ccccc2)nnc1SCC(=O)Nc1ccccc1 | -2.58% (inactive) |
| CCCCOc1ccc(-c2nnc(-c3ccco3)o2)cc1 | 0.55% (inactive) |
| O=C(COC(=O)Cc1ccc(F)cc1)Nc1cc(S(=O)(=O)N2CCOCC2)ccc1N1CCCC1 | 17.3% (active) |
| O=C(CC1C(=O)NCCN1CC(c1ccccc1)c1ccccc1)NCCc1cn[nH]c1 (stereo not given) | -1.81% (inactive) |
| FC(F)(F)c1ccnc(Oc2ccc(C3=NCCS3)cc2)c1 | -0.27% (inactive) |
| O=C(O)/C=C/C(=O)NNc1ccc([N+](=O)[O-])cc1 | -0.64% (inactive) |
| NC(=O)C1=C[C@H](c2csc3ccccc23)C[C@H](OCc2ccc(CO)cc2)O1 | 3.3% (inactive) |
| COc1ccc(-n2c(C)cc(C(=O)CN3C(=O)NC4(CCc5ccccc54)C3=O)c2C)cc1 (stereo not given) | 16.1% (active) |
| Cc1noc(C)c1COC(=O)COc1ccc(-c2ccccc2)cc1 | 36% (active) |
| O=C(Nc1nnc(SCc2c(Cl)cccc2Cl)s1)c1cccc([N+](=O)[O-])c1 | 1.12% (inactive) |
| O=C(Nc1ccc(N2CCOCC2)cc1)c1ccc2c(c1)OCO2 | 1.77% (inactive) |
| Cn1nnnc1NCc1ccc(Cl)c(Cl)c1 | 0.14% (inactive) |
| CC(C)(C)c1ccc(/C=C2\Oc3c(ccc(O)c3CN3CCN(CCO)CC3)C2=O)cc1 | 0.44% (inactive) |
| CCCCCc1nnc(NC(=O)c2ccc(=O)n(C)n2)s1 | 0.34% (inactive) |
| COc1ccc(-c2cn3ccc(C)cc3n2)cc1 | 0.65% (inactive) |
